# Assay results from PubChem BioAssay AID2108 (National Center for Advancing Translational Sciences (NCATS), 2009).
# Inconclusive results are not listed. Calls of active or inactive are those of the source. The call rests on the fitted dose curve; in most records, active means well fitted curve in the direction sought with a large enough effect; inconclusive means small, poorly fitted or top-dose-only effect, or effect the other way, or another doubt; inactive means no such curve, though single readings can be large or run the other way.
# Biological target: Alpha-galactosidase A (Homo sapiens) (UniProt P06280)
# Sequence (P06280 32-429 limits assumed): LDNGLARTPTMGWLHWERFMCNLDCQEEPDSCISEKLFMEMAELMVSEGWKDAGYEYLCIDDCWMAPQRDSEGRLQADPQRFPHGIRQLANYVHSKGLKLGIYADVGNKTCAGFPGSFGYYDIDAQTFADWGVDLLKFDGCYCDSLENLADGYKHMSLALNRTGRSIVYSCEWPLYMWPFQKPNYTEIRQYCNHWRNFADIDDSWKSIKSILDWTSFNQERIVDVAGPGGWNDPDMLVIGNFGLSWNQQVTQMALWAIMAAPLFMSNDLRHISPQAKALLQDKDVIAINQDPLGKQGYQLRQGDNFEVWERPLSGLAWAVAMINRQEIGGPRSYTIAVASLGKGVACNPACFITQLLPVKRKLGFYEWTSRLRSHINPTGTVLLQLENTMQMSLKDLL
# Experiment: Confirmation of Inhibitors of Human alpha-Galactosidase Using Spleen Homogenate
# Conditions: alpha-galactosidase enzyme activity; series mostly up to 56.2 µM
# Procedure, shortened: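 AC50 values come from Hill-equation fits of normalised 4-methylumbelliferone fluorescence (365/440 nm, read after NaOH/glycine stop). Enzyme source: spleen homogenate; substrate 1 mM final; pH 5.0 citrate buffer; 40 min at 37C; compound titration 0.5 nM–58 uM.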
row,Structure (SMILES),outcome
1,Clc1cc2c(cc1/C=C/c1ccc3ccccc3n1)OCO2,inactive
2,CCC1c2ccc(C)n2CCN1C(=O)Nc1ccccc1C(=O)OC (stereo unspecified),inactive
3,Cc1ccccc1NC(=O)CC1c2ccccc2CC(C)(C)N1C (stereo unspecified),inactive
4,CN1CC=C2C(C#N)=C(N)C(C#N)(C#N)[C@H](c3cccc(Cl)c3)C2C1 (stereo partly specified),inactive
5,CCCCN1C[C@H](O)[C@@H](O)[C@H](O)[C@H]1CO,inactive
6,N#Cc1ccccc1S(=O)(=O)N1CCOCC1,inactive
7,CC(=O)c1cccc(S(=O)(=O)N2CCOCC2)c1,inactive
8,CC(C)C[C@H](NC(=O)c1nc[nH]c1C(=O)NCC(=O)OCc1ccccc1)C(=O)OC(C)(C)C,inactive
9,C=CCCCCCCCCCCCc1ccco1,inactive
10,Cc1ccc2oc(C(=O)Nc3ccc(S(=O)(=O)N4CCCCC4C)cc3)cc(=O)c2c1 (stereo unspecified),inactive
11,Cc1ccc(S(=O)(=O)N2CCN(CC(=O)N/N=C\c3ccccn3)CC2)cc1,inactive
12,O=C(NC1=NCCS1)C1Cc2ccccc2CN1C(=O)c1ccccc1 (stereo unspecified),inactive
13,COC(=O)CSc1cc([N+](=O)[O-])ccc1NC(=O)OC,inactive
14,CCOC(=O)N1CCN(c2cc(N(C)CCO)c([N+](=O)[O-])c3nonc23)CC1,inactive
15,Cc1ccc(N/N=C2\CCS(=O)(=O)c3sccc32)cc1,inactive
16,COCCSc1nc(N)c2c3c(sc2n1)CN(C)CC3,inactive
17,CC(=O)Oc1ccc2cc(-c3nc(-c4ccccc4)c(C)s3)c(=O)oc2c1,inactive
18,c1ccc(-n2c(-c3cccs3)nc3nc4ccccc4nc32)cc1,inactive

row,Structure (SMILES),outcome
1,O=C(c1ccccc1)N1CCN(C(=O)N(c2ccccc2)c2ccccc2)CC1,inactive
2,COCCn1c(=NC(=O)c2ccc3c(c2)OCO3)c(C#N)cc2c(=O)n3cccc(C)c3nc21,inactive
3,Nc1ccc(Cc2ccc(N)c(O)c2)cc1O,inactive
4,COCCNS(=O)(=O)c1ccc2c(c1)n(C)c(=O)n2C,inactive
5,Cc1sc(-c2cc3cc(Br)ccc3oc2=O)nc1-c1ccccc1,inactive
6,Cc1[nH]nc2c1C(c1ccc(OC(=O)c3ccco3)cc1)C(C#N)=C(N)O2 (stereo unspecified),inactive
7,CCCc1cc(-c2nc(N)ncc2-c2ccc3c(c2)OCCCO3)c(O)cc1OC,inactive
8,CC(=O)Nc1c(S(=O)(=O)c2ccccc2)c2nc3ccccc3nc2n1Cc1ccccc1,inactive
9,C=CCSc1nc(-c2ccc3c(c2)OCO3)cc(C(F)(F)F)c1C#N,inactive
10,CCc1ccc(N=CC23c4ccccc4C(c4ccccc42)C2C(=O)N(c4ccc(OC)cc4)C(=O)C23)cc1 (stereo unspecified),inactive
11,O=S(=O)(c1ccccc1Br)N1CCOCC1,inactive
12,Cc1cc(NC(=O)C(C)(C)C)cc(-c2nc3ncccc3o2)c1O,inactive
13,O=c1oc2ccc3ccccc3c2cc1-c1nc(CCCBr)cs1,inactive
14,O=c1oc2ccccc2cc1-c1csc(Cc2nc3c(s2)CCCC3)n1,inactive
15,Cc1c(Nc2c3ccccc3nc3ccccc23)c(=O)n(-c2ccccc2)n1C,inactive
16,Cc1cc(C)nc(SCc2cc(=O)c(OC(=O)c3ccco3)co2)n1,inactive
17,N#Cc1c(N2CCN(c3ccc(F)cc3)CC2)nc(N)c2c(N)nc3c(c12)CC(=O)N3C1CC1,inactive
18,CCCCn1c(CN2CCN(c3cccc(Cl)c3)CC2)nc2c1c(=O)n(C)c(=O)n2C,inactive
